Where a name gives a salt, the structure may show the parent alone.
tested on: FLX1 + dox-induced PRKAR1A G325D; assay: difference in log2 fold change of viability vs plate median (dox-induced PRKAR1A G325D minus uninduced); higher = compound less effective when PKA is inhibited; conditions: concentration: not stated (2 or 5 uM); 5 days
Method: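 For each plate a log2 fold change vs the plate median was derived, and the values without dox were subtracted from those with dox, averaged over three biological replicates.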

Question: `CCc1cc(Nc2nccc(-c3c(-c4ccc(OC)c(C(=O)Nc5c(F)cccc5F)c4)nc4ccccn34)n2)c(OC)cc1N1CCC(N2CCN(S(C)(=O)=O)CC2)CC1` was tested. Which “difference in log2 fold change of viability” value (“difference in log2 fold change” for short) did it give?
Answer: 0.164

Question: How did the “difference in log2 fold change” value turn out when `COc1cc(N2CCC(N)CC2)ccc1Nc1ncc(Cl)c(-c2c[nH]c3ccccc23)n1` was run?
Answer: 0.0117

Question: With `COc1cc(CCc2cc(NC(=O)c3ccc(N4CC(C)NC(C)C4)cc3)n[nH]2)cc(OC)c1` (stereo not given) as the compound, how does the “difference in log2 fold change” value read?
Answer: -0.468

Question: `COc1cc(F)c(F)c(Nc2ccc(I)cc2F)c1NS(=O)(=O)C1(C[C@H](O)CO)CC1` [Refametinib (RDEA119, Bay 86-9766)] was tested. Which “difference in log2 fold change” value did it give?
Answer: 0.183

Question: For `O=C1NC(=O)C(c2cnc3ccccn23)=C1c1cn2c3c(cc(F)cc13)CN(C(=O)N1CCCCC1)CC2`, which “difference in log2 fold change” value is on record?
Answer: 0.116

Question: With `Cc1ccc(C(=O)Nc2ccc(CN3CCN(C)CC3)c(C(F)(F)F)c2)cc1C#Cc1cnc2[nH]ncc2c1` [GZD824 Dimesylate] as the compound, how does the “difference in log2 fold change” value read?
Answer: 0.11

Question: With `Clc1ccc(Nc2nnc(Cc3ccncc3)c3ccccc23)cc1` [Vatalanib (PTK787) 2HCl] as the compound, how does the “difference in log2 fold change” value read?
Answer: 0.168

Question: How did the “difference in log2 fold change” value turn out when `COc1ncc(-c2ccc3nccc(-c4ccnnc4)c3c2)cc1NS(=O)(=O)c1ccc(F)cc1F` was run?
Answer: 0.179

Question: How did the “difference in log2 fold change” value turn out when `CO[C@H]1C[C@@H]2CC[C@@H](C)[C@@](O)(O2)C(=O)C(=O)N2CCCC[C@H]2C(=O)O[C@H]([C@H](C)C[C@@H]2CC[C@@H](O)[C@H](OC)C2)CC(=O)[C@H](C)/C=C(\C)[C@@H](O)[C@@H](OC)C(=O)[C@H](C)C[C@H](C)/C=C/C=C/C=C/1C` [Rapamycin (Sirolimus)] was run?
Answer: -0.339

Question: Which “difference in log2 fold change” value does the source give for `O=C1NC(=O)[C@@H](c2cn3c4c(cccc24)CCC3)[C@@H]1c1c[nH]c2ccccc12` [Tivantinib (ARQ 197)] here?
Answer: 0.768

Question: For `CNC(=O)c1cc(Oc2ccc(NC(=O)Nc3cc(C(C)(C)C)nn3-c3ccc4ncccc4c3)c(F)c2)ccn1` [Rebastinib (DCC-2036)], which “difference in log2 fold change” value is on record?
Answer: 0.37

Question: How did the “difference in log2 fold change” value turn out when `FC(F)c1nc2ccccc2n1-c1nc(N2CCOCC2)nc(N2CCOCC2)n1` was run?
Answer: 0.435

Question: How did the “difference in log2 fold change” value turn out when `Cc1cc(CS(=O)(=O)c2ccccc2)cc(OCc2ccc(CN3CCC[C@@H]3CO)cc2)c1` was run?
Answer: 0.461

Question: Which “difference in log2 fold change” value does the source give for `Clc1ccc(C2(c3ccc(-c4cn[nH]c4)cc3)CCNCC2)cc1` here?
Answer: 0.734

Question: For `CCN(CC)CCNC(=O)c1c(C)[nH]c(/C=C2\C(=O)Nc3ccc(F)cc32)c1C` [Sunitinib Malate], which “difference in log2 fold change” value is on record?
Answer: -0.043

Question: `CCc1nc(-c2cccc(C)c2)c(-c2ccnc(NC(=O)c3ccccc3)c2)s1` was tested. Which “difference in log2 fold change” value did it give?
Answer: 0.387

Question: With `CS(=O)(=O)CCNCc1ccc(-c2ccc3ncnc(Nc4ccc(OCc5cccc(F)c5)c(Cl)c4)c3c2)o1` as the compound, how does the “difference in log2 fold change” value read?
Answer: 0.519

Question: With `CN1CCN(c2ccc(Nc3cc(-c4cccc(-n5ccc6cc(C7CC7)cc(F)c6c5=O)c4CO)cn(C)c3=O)nc2)CC1` as the compound, how does the “difference in log2 fold change” value read?
Answer: -0.059

Question: Which “difference in log2 fold change” value does the source give for `Cc1nc(Nc2cnn(C3CCNCC3)c2)nc2c1N(C)C(=O)c1cc3ccccc3cc1N2C` here?
Answer: -0.568

Question: For `O=C1NC(=O)C(c2ccccc2[N+](=O)[O-])=C1Nc1ccc(O)c(Cl)c1`, which “difference in log2 fold change” value is on record?
Answer: -0.00686

Question: How did the “difference in log2 fold change” value turn out when `Nc1nc(Nc2ccc(S(N)(=O)=O)cc2)nn1C(=O)c1c(F)cccc1F` was run?
Answer: 0.0351

Question: With `CNc1nc(-c2ccc3c(N)n[nH]c3c2)cc(N2C[C@@H](C(=O)NC3CCCCC3)CC[C@H]2C)n1` as the compound, how does the “difference in log2 fold change” value read?
Answer: 0.221

Question: How did the “difference in log2 fold change” value turn out when `C=CC(=O)Nc1ccc2ncnc(Nc3ccc(OCc4cccc(F)c4)c(Cl)c3)c2c1` was run?
Answer: -0.53

Question: How did the “difference in log2 fold change” value turn out when `NC(=O)c1ccc(N(C(N)=O)c2c(F)cccc2F)nc1-c1ccc(F)cc1F` was run?
Answer: 0.256

Question: `COc1cc2c(Oc3ccc4[nH]c(C)cc4c3F)ncnc2cc1OCCCN1CCCC1` [Cediranib (AZD2171)] was tested. Which “difference in log2 fold change” value did it give?
Answer: 0.58

Question: How did the “difference in log2 fold change” value turn out when `N#CC[C@H](C1CCCC1)n1cc(-c2ncnc3[nH]ccc23)cn1` was run?
Answer: 0.145

Question: `O=C(NCc1ccccc1)c1csc(Nc2ccncn2)n1` [Thiazovivin] was tested. Which “difference in log2 fold change” value did it give?
Answer: 0.59

Question: With `CCOc1cc(N2CCC(O)CC2)ccc1Nc1ncc2c(n1)N(C)c1ccccc1C(=O)N2C` as the compound, how does the “difference in log2 fold change” value read?
Answer: 0.697

Question: Which “difference in log2 fold change” value does the source give for `Oc1ccc(Nc2nc(-c3ccc(Cl)cc3)cs2)cc1` here?
Answer: -0.56

Question: How did the “difference in log2 fold change” value turn out when `Nc1cc(C(F)(F)F)c(-c2cc(N3CCOCC3)nc(N3CCOCC3)n2)cn1` [Buparlisib (BKM120, NVP-BKM120)] was run?
Answer: 0.841

Question: With `O=c1cc(-c2cccc3c2Sc2ccccc2S3)oc(N2CCOCC2)c1` as the compound, how does the “difference in log2 fold change” value read?
Answer: 0.329

Question: `O=C1Nc2ccccc2/C1=C1/Nc2ccccc2C1=O` [Indirubin] was tested. Which “difference in log2 fold change” value did it give?
Answer: 0.211

Question: `Cc1cnc(NC(=O)Nc2cc(Br)c(C)cc2OC[C@@H]2CNCCO2)cn1` was tested. Which “difference in log2 fold change” value did it give?
Answer: 1.29

Question: For `Cc1c(CN2CCN(C(=O)[C@H](C)O)CC2)sc2c(N3CCOCC3)nc(-c3cnc(N)nc3)nc12` [Apitolisib (GDC-0980, RG7422)], which “difference in log2 fold change” value is on record?
Answer: 0.628

Question: For `N#C/C(=C\c1ccc(O)c(O)c1)C(=O)NCc1ccccc1` [AG-490 (Tyrphostin B42)], which “difference in log2 fold change” value is on record?
Answer: -0.0065

Question: With `COc1cc2c(Oc3ccc(NC(=O)C4(C(=O)Nc5ccc(F)cc5)CC4)cc3F)ccnc2cc1OCCCN1CCOCC1` as the compound, how does the “difference in log2 fold change” value read?
Answer: -0.0914

Question: How did the “difference in log2 fold change” value turn out when `CCCS(=O)(=O)Nc1ccc(F)c(C(=O)c2c[nH]c3ncc(Cl)cc23)c1F` was run?
Answer: 0.333

Question: `COc1cc2nccc(Oc3ccc(NC(=O)C4(C(=O)Nc5ccc(F)cc5)CC4)cc3)c2cc1OC` was tested. Which “difference in log2 fold change” value did it give?
Answer: 0.457

Question: Which “difference in log2 fold change” value does the source give for `NCC(=O)Nc1ccc(-n2nc(C(F)(F)F)cc2-c2ccc3c(ccc4ccccc43)c2)cc1` here?
Answer: 0.186

Question: `CCCCCCCCc1ccc(CCC(N)(CO)CO)cc1` [Fingolimod (FTY720) HCl] was tested. Which “difference in log2 fold change” value did it give?
Answer: 0.301

From the supplement of paper PMC9925115
